1 sequence from paper PMC7862700, “An all-to-all approach to the identification of sequence-specific readers for epigenetic DNA modifications on cytosine” can be followed below.

Holding throughout (experiment): DAPPL (digital affinity profiling via proximity ligation, sequencing); 10 mM Tris-HCl pH 7.5, 50 mM NaCl, 1 mM DTT, 4% glycerol, room temperature, 30 min; GST-TFs on glutathione beads, 16-mer random dsDNA library, 0.1% formaldehyde crosslink after washing; high values mean tight binding
In one assay the target is T1, FEV (Homo sapiens, UniProt Q99581 1-238).
T1 sequence: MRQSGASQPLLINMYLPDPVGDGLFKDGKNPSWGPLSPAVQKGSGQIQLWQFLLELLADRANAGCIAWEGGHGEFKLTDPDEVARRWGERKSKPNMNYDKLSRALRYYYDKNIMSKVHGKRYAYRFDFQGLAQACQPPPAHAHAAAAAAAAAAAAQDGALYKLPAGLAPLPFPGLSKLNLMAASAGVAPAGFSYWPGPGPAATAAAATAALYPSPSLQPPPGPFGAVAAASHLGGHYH
As to conditions: protein: recombinant; tags: N-terminal GST; dsDNA, one strand shown. In short, it runs like this:
(§1)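 After expression in yeast as GST fusions, human transcription factors were bound to glutathione beads, DNA-barcoded and mixed with a tag-only sample. The pools were incubated with 200 nmole of a 16-mer random double-stranded DNA library in Tris/NaCl/DTT/glycerol buffer (30 min, room temperature), washed and crosslinked with 0.1% formaldehyde. Proximity ligation with BsaI/T4 ligase ran for 1 h at 37 °C, before PCR amplification and sequencing on an Illumina NextSeq500. Binding signal is a hexamer's read frequency for a factor divided by its frequency for the tag-only sample.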

The target of another assay is ETV5 (Homo sapiens, UniProt P41161 1-510). The conditions noted are these: protein: recombinant; tags: N-terminal GST; dsDNA, one strand shown. In short, it runs like this: as §1
Chain of ETV5 (P41161 whole entry): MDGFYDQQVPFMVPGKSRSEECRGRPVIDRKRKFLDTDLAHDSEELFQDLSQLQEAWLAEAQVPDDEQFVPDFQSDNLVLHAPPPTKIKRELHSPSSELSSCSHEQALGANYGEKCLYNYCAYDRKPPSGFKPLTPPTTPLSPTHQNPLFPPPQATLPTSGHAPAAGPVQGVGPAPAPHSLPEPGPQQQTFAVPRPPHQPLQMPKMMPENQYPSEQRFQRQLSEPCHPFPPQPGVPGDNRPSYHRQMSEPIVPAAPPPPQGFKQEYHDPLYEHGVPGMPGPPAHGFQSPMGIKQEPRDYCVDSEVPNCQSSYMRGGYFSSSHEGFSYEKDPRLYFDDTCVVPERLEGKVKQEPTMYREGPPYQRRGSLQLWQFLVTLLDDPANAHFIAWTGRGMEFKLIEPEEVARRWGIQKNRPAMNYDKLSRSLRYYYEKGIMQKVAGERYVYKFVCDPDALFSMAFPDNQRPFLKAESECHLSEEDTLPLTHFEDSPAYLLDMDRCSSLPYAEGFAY
The target of the next assay is HSF1 (Homo sapiens, UniProt Q00613 1-529). The conditions noted are these: protein: recombinant; tags: N-terminal GST; chain copies: 3; dsDNA, one strand shown. In short, it runs like this:
as §1

The next assay addresses T2, SPIC (Homo sapiens, UniProt Q8N5J4 1-248).
T2 sequence: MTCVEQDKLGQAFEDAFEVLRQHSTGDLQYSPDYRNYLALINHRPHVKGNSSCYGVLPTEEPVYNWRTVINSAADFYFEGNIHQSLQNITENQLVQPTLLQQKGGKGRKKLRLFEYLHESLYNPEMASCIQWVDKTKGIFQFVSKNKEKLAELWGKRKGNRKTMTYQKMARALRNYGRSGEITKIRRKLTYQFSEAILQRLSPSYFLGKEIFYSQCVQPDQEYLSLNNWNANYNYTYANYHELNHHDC
The conditions noted are these: protein: recombinant; tags: N-terminal GST; dsDNA, one strand shown. The gist of the method: as §1

A further assay addresses ELF4 (Homo sapiens, UniProt Q99607 1-663). As to conditions: protein: recombinant; tags: N-terminal GST; dsDNA, one strand shown. The gist of the method:
as §1

The next assay has as its target T3, ELK4 (Homo sapiens, UniProt P28324-2 1-405).
T3 sequence: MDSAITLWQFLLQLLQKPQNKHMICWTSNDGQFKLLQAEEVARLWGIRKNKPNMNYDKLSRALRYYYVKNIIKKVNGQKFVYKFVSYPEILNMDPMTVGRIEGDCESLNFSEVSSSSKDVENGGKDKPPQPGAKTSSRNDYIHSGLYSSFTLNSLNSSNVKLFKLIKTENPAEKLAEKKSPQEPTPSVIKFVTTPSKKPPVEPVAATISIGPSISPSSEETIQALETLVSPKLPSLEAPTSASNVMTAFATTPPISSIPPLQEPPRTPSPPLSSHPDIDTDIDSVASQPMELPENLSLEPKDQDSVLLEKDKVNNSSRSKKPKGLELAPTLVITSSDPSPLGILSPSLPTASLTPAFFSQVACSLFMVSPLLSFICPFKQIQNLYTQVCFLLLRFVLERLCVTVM
The conditions noted are these: protein: recombinant; tags: N-terminal GST; dsDNA, one strand shown. The gist of the method: as §1

The next assay concerns the target T4, ETV2 (Homo sapiens, UniProt O00321 1-342).
T4 sequence: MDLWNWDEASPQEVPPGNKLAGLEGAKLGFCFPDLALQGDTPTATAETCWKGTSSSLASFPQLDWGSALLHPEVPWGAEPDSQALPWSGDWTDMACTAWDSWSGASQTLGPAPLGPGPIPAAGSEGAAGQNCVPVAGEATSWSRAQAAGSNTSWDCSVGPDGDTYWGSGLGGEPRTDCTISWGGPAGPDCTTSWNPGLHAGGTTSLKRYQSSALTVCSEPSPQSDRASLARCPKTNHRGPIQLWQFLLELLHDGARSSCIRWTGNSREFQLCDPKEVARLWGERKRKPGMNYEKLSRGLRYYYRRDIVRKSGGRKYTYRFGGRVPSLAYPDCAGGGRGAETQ
The conditions noted are these: protein: recombinant; tags: N-terminal GST; dsDNA, one strand shown. The gist of the method:
as §1

The next assay has as its target T5, ELF3 (Homo sapiens, UniProt P78545 1-371).
T5 sequence: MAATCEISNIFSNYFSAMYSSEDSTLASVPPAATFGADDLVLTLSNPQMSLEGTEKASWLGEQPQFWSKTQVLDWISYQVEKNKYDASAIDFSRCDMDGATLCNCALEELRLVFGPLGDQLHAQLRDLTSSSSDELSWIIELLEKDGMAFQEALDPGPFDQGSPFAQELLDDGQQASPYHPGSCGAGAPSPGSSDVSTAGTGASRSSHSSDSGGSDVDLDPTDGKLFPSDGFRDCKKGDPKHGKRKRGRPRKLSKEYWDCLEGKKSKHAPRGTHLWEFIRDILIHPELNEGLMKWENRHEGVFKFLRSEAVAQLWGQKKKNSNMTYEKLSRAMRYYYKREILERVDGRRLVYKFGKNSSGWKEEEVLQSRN
As to conditions: protein: recombinant; tags: N-terminal GST; dsDNA, one strand shown. The gist of the method:
as §1

The target in the next assay is CRX (Homo sapiens, UniProt O43186 1-299). The conditions noted are these: protein: recombinant; tags: N-terminal GST; dsDNA, one strand shown. In short, it runs like this:
as §1

For a further assay, the target named is ETV1 (Homo sapiens, UniProt P50549 1-477). As to conditions: protein: recombinant; tags: N-terminal GST; dsDNA, one strand shown. The gist of the method:
as §1

A further assay addresses T6, ERF (Homo sapiens, UniProt P50548 1-548).
T6 sequence: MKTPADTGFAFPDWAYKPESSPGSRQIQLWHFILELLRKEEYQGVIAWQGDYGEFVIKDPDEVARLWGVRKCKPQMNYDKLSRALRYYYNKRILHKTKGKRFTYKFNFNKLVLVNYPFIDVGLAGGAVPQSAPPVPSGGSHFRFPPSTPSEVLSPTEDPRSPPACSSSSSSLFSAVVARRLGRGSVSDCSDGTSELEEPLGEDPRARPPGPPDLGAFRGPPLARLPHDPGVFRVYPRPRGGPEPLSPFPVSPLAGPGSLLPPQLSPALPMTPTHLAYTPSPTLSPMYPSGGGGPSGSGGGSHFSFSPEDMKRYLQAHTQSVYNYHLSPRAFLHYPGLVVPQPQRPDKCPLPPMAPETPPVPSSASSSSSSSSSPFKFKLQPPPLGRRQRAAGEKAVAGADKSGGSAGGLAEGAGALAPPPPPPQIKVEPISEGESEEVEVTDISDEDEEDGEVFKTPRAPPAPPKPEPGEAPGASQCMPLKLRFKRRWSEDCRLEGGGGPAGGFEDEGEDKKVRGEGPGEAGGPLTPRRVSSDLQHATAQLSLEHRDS
The conditions noted are these: protein: recombinant; tags: N-terminal GST; dsDNA, one strand shown. In short, it runs like this:
as §1

Another assay has as its target T7, ETV3L (Homo sapiens, UniProt Q6ZN32 1-361).
T7 sequence: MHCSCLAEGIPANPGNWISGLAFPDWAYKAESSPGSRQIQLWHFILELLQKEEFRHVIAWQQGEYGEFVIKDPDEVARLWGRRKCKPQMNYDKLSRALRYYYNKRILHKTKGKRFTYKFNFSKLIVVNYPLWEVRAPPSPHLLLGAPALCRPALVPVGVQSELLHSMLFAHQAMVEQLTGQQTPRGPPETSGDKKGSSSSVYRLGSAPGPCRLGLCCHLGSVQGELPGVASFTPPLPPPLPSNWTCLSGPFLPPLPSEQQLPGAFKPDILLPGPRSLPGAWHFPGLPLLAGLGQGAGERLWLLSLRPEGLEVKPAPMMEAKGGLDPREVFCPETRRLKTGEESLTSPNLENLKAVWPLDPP
The conditions noted are these: protein: recombinant; tags: N-terminal GST; dsDNA, one strand shown. The gist of the method:
as §1

The next assay addresses T8, ETS2 (Homo sapiens, UniProt P15036 1-469).
T8 sequence: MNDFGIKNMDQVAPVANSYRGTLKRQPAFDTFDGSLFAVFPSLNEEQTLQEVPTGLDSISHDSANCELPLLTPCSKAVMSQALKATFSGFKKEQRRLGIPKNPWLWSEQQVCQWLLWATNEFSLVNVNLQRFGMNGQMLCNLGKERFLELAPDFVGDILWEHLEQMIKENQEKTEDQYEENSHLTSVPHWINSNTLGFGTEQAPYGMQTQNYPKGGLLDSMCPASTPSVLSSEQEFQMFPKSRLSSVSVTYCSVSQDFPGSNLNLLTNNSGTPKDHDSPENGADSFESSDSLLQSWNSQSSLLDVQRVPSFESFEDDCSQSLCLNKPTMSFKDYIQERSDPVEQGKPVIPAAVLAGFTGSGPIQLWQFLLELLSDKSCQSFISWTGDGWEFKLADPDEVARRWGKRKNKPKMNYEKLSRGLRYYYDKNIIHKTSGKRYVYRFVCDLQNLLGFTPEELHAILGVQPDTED
As to conditions: protein: recombinant; tags: N-terminal GST; dsDNA, one strand shown. The gist of the method: as §1

In another assay the target is T9, SPDEF (Homo sapiens, UniProt O95238 1-335).
T9 sequence: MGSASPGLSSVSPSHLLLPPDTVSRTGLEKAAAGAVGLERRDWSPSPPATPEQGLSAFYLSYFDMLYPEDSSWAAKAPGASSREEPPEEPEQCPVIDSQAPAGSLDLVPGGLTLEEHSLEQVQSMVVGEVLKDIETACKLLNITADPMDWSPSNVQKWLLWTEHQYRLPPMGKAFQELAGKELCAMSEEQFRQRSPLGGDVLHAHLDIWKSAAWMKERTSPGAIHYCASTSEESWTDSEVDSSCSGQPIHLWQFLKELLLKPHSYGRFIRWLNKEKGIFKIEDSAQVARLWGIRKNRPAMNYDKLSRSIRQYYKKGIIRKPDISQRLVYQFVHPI
The conditions noted are these: protein: recombinant; tags: N-terminal GST; dsDNA, one strand shown. In short, it runs like this:
as §1

The target of another assay is T10, ETV7 (Homo sapiens, UniProt Q9Y603 1-341).
T10 sequence: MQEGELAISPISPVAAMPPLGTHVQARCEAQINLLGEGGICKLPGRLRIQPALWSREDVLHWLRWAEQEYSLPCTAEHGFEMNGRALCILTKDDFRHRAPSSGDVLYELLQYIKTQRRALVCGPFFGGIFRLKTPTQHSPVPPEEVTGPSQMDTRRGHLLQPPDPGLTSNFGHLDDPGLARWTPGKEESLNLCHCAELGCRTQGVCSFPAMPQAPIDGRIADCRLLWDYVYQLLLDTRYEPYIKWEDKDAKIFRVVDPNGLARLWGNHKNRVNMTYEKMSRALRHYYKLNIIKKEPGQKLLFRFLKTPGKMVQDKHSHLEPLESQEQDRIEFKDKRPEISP
As to conditions: protein: recombinant; tags: N-terminal GST; dsDNA, one strand shown. The gist of the method:
as §1

Another assay has as its target T11, ELF5 (Homo sapiens, UniProt Q9UKW6-2 1-255).
T11 sequence: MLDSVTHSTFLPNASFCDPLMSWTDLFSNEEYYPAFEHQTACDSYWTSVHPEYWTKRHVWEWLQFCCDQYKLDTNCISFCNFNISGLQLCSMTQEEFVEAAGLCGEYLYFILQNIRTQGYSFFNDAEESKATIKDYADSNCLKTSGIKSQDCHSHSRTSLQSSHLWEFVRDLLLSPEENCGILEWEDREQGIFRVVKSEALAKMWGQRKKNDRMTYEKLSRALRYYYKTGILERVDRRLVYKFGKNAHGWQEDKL
As to conditions: protein: recombinant; tags: N-terminal GST; dsDNA, one strand shown. The gist of the method:
as §1

The target in the next assay is T12, ETV3 (Homo sapiens, UniProt P41162-2 1-143).
T12 sequence: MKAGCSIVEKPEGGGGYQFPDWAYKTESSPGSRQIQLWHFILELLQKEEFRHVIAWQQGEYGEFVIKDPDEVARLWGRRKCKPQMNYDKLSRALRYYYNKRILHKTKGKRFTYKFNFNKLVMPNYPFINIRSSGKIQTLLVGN
As to conditions: protein: recombinant; tags: N-terminal GST; dsDNA, one strand shown. In short, it runs like this: as §1

Another assay concerns the target ETV6 (Homo sapiens, UniProt P41212 1-452). The conditions noted are these: protein: recombinant; tags: N-terminal GST; dsDNA, one strand shown. In short, it runs like this: as §1

Chain of ETV6 (P41212 whole entry): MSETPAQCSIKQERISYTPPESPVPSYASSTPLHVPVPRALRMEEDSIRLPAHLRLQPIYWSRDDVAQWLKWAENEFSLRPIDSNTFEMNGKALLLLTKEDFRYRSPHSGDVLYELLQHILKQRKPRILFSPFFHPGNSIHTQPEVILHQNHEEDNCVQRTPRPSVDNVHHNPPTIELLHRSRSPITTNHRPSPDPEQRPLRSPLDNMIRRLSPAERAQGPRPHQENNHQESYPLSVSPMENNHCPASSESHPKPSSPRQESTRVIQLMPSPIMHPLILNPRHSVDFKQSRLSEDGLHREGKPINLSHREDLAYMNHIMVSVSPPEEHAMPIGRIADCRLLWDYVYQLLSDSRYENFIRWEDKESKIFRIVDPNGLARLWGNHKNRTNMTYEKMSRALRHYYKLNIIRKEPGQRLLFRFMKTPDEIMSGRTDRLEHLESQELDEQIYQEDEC
Chain of CRX (O43186 whole entry): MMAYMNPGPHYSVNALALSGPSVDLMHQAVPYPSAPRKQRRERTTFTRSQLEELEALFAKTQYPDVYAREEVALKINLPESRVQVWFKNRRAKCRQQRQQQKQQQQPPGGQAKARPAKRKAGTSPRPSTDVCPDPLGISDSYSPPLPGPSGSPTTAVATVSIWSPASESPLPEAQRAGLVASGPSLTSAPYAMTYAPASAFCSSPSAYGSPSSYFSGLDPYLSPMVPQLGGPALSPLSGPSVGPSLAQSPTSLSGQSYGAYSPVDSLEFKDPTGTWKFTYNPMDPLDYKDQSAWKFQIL
Chain of ELF4 (Q99607 whole entry): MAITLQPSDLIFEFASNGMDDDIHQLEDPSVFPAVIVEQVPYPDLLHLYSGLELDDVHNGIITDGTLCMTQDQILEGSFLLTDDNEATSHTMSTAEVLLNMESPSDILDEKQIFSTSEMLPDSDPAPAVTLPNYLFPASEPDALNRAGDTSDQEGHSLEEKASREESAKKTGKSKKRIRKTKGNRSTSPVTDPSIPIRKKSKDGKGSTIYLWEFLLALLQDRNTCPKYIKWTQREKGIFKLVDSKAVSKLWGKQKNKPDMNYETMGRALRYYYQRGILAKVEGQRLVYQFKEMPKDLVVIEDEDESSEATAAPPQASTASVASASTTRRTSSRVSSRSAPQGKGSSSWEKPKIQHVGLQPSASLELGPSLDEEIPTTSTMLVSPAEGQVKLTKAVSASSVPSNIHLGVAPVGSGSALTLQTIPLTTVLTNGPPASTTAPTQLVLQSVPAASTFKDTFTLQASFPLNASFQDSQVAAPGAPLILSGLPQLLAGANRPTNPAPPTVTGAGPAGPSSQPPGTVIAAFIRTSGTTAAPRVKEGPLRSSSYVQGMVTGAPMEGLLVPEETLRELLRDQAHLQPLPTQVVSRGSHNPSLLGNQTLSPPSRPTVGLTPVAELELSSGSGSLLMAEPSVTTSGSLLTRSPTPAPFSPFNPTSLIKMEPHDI
Chain of HSF1 (Q00613 whole entry): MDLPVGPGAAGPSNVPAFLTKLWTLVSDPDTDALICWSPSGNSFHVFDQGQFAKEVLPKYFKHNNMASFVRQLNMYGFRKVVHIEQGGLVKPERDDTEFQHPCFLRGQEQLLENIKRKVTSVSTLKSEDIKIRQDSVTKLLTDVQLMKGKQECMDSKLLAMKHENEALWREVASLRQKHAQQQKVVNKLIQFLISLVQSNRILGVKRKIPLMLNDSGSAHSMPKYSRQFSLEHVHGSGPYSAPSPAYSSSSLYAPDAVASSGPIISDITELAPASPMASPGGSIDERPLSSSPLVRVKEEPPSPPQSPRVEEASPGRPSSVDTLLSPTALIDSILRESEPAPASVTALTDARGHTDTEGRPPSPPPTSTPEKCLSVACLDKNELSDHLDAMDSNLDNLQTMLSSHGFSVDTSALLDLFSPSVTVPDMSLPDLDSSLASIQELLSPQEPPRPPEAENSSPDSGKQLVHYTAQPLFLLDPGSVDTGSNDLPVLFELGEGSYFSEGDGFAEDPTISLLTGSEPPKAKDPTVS
Chain of ETV1 (P50549 whole entry): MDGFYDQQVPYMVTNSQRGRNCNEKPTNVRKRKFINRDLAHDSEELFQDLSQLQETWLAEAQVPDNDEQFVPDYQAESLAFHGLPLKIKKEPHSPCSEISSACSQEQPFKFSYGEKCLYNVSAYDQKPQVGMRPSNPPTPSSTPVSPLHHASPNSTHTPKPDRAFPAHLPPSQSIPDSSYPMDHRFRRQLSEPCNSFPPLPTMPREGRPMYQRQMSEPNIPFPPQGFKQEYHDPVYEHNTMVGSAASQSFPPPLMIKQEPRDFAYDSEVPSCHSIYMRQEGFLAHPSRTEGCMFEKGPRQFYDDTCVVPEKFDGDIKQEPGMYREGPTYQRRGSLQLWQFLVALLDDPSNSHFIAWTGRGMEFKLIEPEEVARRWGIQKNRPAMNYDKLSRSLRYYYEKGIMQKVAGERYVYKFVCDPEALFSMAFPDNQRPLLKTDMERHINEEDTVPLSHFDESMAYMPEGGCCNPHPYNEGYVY

On to ATATGC, for which the binding signal with FEV was 1.11 fold enrichment (6-mer frequency, TF over GST control); in the assay with ETV5, 1.15 fold enrichment (6-mer frequency, TF over GST control); with HSF1 it was 1.01 fold enrichment (6-mer frequency, TF over GST control); with SPIC, 1.4 fold enrichment (6-mer frequency, TF over GST control); with ELF4, 1.1 fold enrichment (6-mer frequency, TF over GST control); with ELK4 it was 1.28 fold enrichment (6-mer frequency, TF over GST control). For the same sequence, the binding signal with ETV2 was 1.06 fold enrichment (6-mer frequency, TF over GST control); with ELF3, 1.09 fold enrichment (6-mer frequency, TF over GST control); with CRX, 1.01 fold enrichment (6-mer frequency, TF over GST control); with ETV1, 1.11 fold enrichment (6-mer frequency, TF over GST control); with ERF, 1.15 fold enrichment (6-mer frequency, TF over GST control); in the assay with ETV3L, 1.11 fold enrichment (6-mer frequency, TF over GST control). Also, the binding signal is 1.19 fold enrichment (6-mer frequency, TF over GST control) with ETS2; 1.14 fold enrichment (6-mer frequency, TF over GST control) in the assay with SPDEF; 1.11 fold enrichment (6-mer frequency, TF over GST control) with ETV7; 1.12 fold enrichment (6-mer frequency, TF over GST control) in the assay with ELF5; 1.16 fold enrichment (6-mer frequency, TF over GST control) with ETV3; 1.12 fold enrichment (6-mer frequency, TF over GST control) with ETV6.
